Bioassay records deposited in PubChem by several laboratories.
Hits are enriched below; roughly 4.5% of the tested compounds scored in any of these assays.
Mdm2-MdmX inh – inhibitors of human Mdm2-MdmX association, primary screen, cell-based, luminescence, split luciferase, SaOS-2, uHTS; SaOS-2 split-luciferase Mdm2/MdmX complementation; inhibition, % at 8 µM; hit rate 3% among 330,000; AID 485346, 2010;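 active means inhibition of at least 50% at 8 µM in the primary screen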
Target sequence (O15151 whole entry, looked up): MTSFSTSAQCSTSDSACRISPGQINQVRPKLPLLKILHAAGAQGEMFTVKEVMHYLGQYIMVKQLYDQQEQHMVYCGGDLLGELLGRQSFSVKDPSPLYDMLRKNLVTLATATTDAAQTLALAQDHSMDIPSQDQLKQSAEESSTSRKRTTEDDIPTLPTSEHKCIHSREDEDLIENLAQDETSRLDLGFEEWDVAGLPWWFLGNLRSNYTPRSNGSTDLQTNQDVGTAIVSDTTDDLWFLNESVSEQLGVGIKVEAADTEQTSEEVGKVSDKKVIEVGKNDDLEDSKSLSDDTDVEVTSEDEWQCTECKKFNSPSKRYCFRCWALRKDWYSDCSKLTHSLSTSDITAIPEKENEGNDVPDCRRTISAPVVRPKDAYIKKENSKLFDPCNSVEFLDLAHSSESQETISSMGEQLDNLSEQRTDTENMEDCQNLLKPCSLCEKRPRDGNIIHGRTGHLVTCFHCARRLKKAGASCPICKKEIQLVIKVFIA
Target sequence (Q00987 whole entry, looked up): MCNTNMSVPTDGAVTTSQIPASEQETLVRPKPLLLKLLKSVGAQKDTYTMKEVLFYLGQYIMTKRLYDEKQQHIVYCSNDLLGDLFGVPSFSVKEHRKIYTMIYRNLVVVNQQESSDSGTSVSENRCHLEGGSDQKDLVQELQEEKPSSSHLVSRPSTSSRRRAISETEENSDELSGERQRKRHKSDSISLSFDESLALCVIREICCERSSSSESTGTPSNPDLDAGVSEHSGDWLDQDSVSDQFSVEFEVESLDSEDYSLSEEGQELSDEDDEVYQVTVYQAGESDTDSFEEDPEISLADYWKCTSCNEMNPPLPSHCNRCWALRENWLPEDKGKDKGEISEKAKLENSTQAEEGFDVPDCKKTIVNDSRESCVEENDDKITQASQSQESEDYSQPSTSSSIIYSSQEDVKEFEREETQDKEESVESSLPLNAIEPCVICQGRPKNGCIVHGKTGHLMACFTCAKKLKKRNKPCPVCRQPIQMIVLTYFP
697 NFkB inh – inhibitors of PMA/ionomycin-induced NF-kB reporter, 697 cells, primary screen, B-cell NF-kB inhibitor project, cell-based, luminescence, uHTS | 697 B-cell NF-kB luciferase reporter, 16 h | AID 435022, 2010 | inhibition, % at 4 µM | hit rate 0.33% among 330,000; in the data active means inhibition above about 35%
Beta cell apopt – inhibitors of cytokine-induced beta cell apoptosis, primary screen, luminescence. INS-1E cytokine-induced death, ATP luminescence, 48 h; percent of positive-control rescue, neutral wells zero. protection from apoptosis, % (test concentration not listed). hit rate 0.8% among 300,000;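 active means Every replicate reaches about 75%, or at least half do and their mean reaches it too, limit read from the data; inconclusive means At least half of replicates reach the limit but their mean does not; inactive means Under half of replicates reach the limit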;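 further: higher means more ATP so stronger rescue from cytokine killing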
CSC inhib – cancer stem cell viability inhibitors, primary screen, luminescence. cancer stem cell-like cells viability. inhibition, % at 7.5 µM. hit rate 1.1% among 300,000. AID 2717, 2010; in the data active means inhibition above about 75%; inconclusive means no clear call, values can overlap the other calls; tested in HMLE shEcad cells
Gli-Sufu antag – Gli-Sufu pathway antagonists, primary screen, luciferase luminescence, Sufu-KO-LIGHT cells, uHTS | inhibition, % at 5 µM | hit rate 0.74% among 340,000 | AID 588413, 2011 | Sufu-KO-LIGHT fibroblasts, Gli luciferase reporter luminescence;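 active means inhibition above about 55%, limit read from the data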
Jurkat NFkB inh – inhibitors of induced NF-kB luciferase reporter, primary screen, TCR NF-kB activation inhibitor project, cell-based, luminescence, uHTS; Jurkat, PMA/ionomycin-induced NF-kB luciferase reporter; hit rate 0.53% among 330,000; inhibition, % at 4 µM; in the data active means inhibition above about 50%
Mdm2-MdmX conf – Mdm2-MdmX complex disruptors, retested hits, confirmation, luminescence, single concentration | shares compounds with Mdm2-MdmX inh | Mdm2-MdmX binding, luminescent assay | inhibition, % at 8 µM | hit rate 55% among 10,000; in the data active means inhibition above about 40%
Full FLuc ctr – full-length luciferase signal inhibition, confirmation, counter-screen for Mdm2/MdmX interaction inhibitor project, cell-based, single concentration, SaOS-2; shares compounds with Mdm2-MdmX inh; SaOS-2 full-length luciferase counterscreen, luminescence; inhibition, % at 8 µM; hit rate 77% among 6,200; AID 504607, 2011;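 active means mean inhibition at 8 µM reaching about 37%, which flags the compound as non-specific, limit read from the data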;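 further: p53-null SaOS-2 cells with luciferase driven by a doxycycline-inducible promoter; compound on cells about two nights before reading with doxycycline added after day one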
Hits are given with their value; - = inactive; ? = inconclusive; . = not tested or not shown.

SMILES | Mdm2-MdmX inh | 697 NFkB inh | Beta cell apopt | CSC inhib | Gli-Sufu antag | Jurkat NFkB inh | Mdm2-MdmX conf | Full FLuc ctr
Cc1ccc(-n2nc3cc(C)c(NC(=S)NC(=O)/C=C/c4ccco4)cc3n2)cc1 | - | - | - | - | - | - | . | .
CCOC(=O)c1sc(NC(=O)c2c(C)nn(Cc3ccccc3)c2C)cc1C | 53 | - | 88 | . | - | - | - | .
CC(C)C[C@H](NC(=O)c1nc[nH]c1C(=O)N[C@@H](CC(C)C)C(=O)OC(C)(C)C)C(=O)OC(C)(C)C | 80 | - | - | - | - | - | - | .
CC(=O)c1cccc(OC(=O)c2cc(S(=O)(=O)N3CCOCC3)ccc2N2CCCC2)c1 | - | - | - | . | - | - | . | .
Cc1cc2c(N=NC(=O)C3CC3c3ccccc3)c(O)[nH]c2cc1Br (stereo not given) | 54 | - | - | - | - | - | - | .
CC(=O)Oc1ccc2oc(/C=C/N(C)C)c([N+](=O)[O-])c2c1 | - | - | - | - | - | - | . | .
Cc1ccc(C(C)C)cc1NC(=O)Nc1ccc([N+](=O)[O-])cc1 | 89 | - | 121 | 89 | - | - | 82 | 42
Cc1cc(C)n(C(=O)/C(C#N)=N/Nc2cc(Cl)cc(Cl)c2)n1 | 89.4 | - | - | - | - | - | 87.7 | 50.7
COc1ccc(Nc2nc(N)nc(CCl)n2)cc1 | 87 | - | - | - | - | - | 87 | 52
CC1CCc2c(sc3ncn(CCO)c(=O)c23)C1 (stereo not given) | - | - | - | - | - | - | . | .
Cc1cc(C)n(-c2nc3ccccc3c(=O)n2OCC#N)n1 | 66 | - | 84 | - | - | - | 49 | 46
Cc1ccc(C(=O)c2cnc3cc4c(cc3c2S(=O)(=O)c2ccccc2)OCCO4)cc1 | 61 | - | . | . | - | - | 42 | 52
C/C(=N\NC(=O)C1COc2ccccc2O1)c1ccc(C)o1 (stereo not given) | - | - | - | - | - | - | . | .
CCOc1ccccc1N1CC(C(=O)NCCOc2ccccc2OC)CC1=O (stereo not given) | - | - | . | - | - | - | . | .
Cc1noc(C)c1S(=O)(=O)N(C)C[C@H]1Oc2c(cccc2N(C)C)C(=O)N([C@H](C)CO)C[C@@H]1C | - | - | - | . | - | - | . | .
NC(=O)[C@@H]1CCCN1Cc1c(C(=O)N2CCc3ccccc3C2)nc2ccc(Cl)cn12 | - | - | - | - | - | - | . | .
CCOc1cc(/C=N/NC(=O)Cn2nc([N+](=O)[O-])cc2C)cc(Br)c1OCc1ccccc1F | 51 | - | - | . | - | - | - | .
Cc1ccc(OCCNC(=O)Cc2ccc(S(=O)(=O)N3CCOCC3)s2)cc1 | - | - | - | - | - | - | . | .
COc1ccc(NC(=O)CN(C)C(=O)c2cccc(S(=O)(=O)N3CCN(c4ccc(F)cc4)CC3)c2)cc1 | . | . | . | . | - | . | . | .
O=C(Nc1ccc(-c2csc(Nc3ccccc3)n2)cc1)c1cc([N+](=O)[O-])cc(C(F)(F)F)c1 | - | - | - | - | - | - | . | .
O=C(CCCN1C(=O)/C(=C/c2ccccc2)SC1=S)Nc1cccc(O)c1 | 100 | - | - | . | - | - | 93 | 58
CC(=O)c1ccccc1NC(=O)COC(=O)c1cc2ccccc2[nH]1 | - | - | - | . | - | - | . | .
Cn1c(SCC(=O)Nc2ccc(F)cc2)nc2c([nH]c3ccccc32)c1=O | 91.4 | - | - | - | - | - | 46.1 | 90.5
CCCNc1nc(-c2ccccc2)c(C(=O)OCC)cc1C#N | 62.8 | - | - | - | - | - | 52.2 | 63.5
COc1ccc(NC(=O)NCCCCc2ccccc2)c(OC)c1 | 58.1 | - | - | - | - | - | - | .
SMILES | Mdm2-MdmX inh | 697 NFkB inh | Beta cell apopt | CSC inhib | Gli-Sufu antag | Jurkat NFkB inh | Mdm2-MdmX conf | Full FLuc ctr
CC(C)(C)c1ccc(-c2nnc3sc(-c4ccccn4)nn23)cc1 | 66 | - | - | - | - | - | 65 | -
O=C(O)CSc1nc2ccc(C(=O)c3ccccc3)cc2[nH]1 | - | - | - | - | - | - | . | .
COc1cc(-c2onc3ccc(Br)cc23)cc(OC)c1OC | 50 | - | - | - | - | - | 52 | 60
O=C(CSc1nc2nn(-c3ccccc3)c(=O)c-2c2n1CCCCC2)Nc1ccc(F)c(F)c1 | 55.0 | - | - | - | - | - | - | .
CCCCn1c(N)c(N(CC(C)C)C(=O)CC2CCCCC2)c(=O)[nH]c1=O | - | - | - | . | - | - | . | .
COc1ccccc1-c1sc2cc3c(cc2c1-c1ccc2c(c1)OCO2)OCO3 | - | - | - | - | - | - | . | .
O=c1oc2cc(Oc3ccc(C(F)(F)F)cc3[N+](=O)[O-])ccc2c2c1CCC2 | - | - | . | . | - | - | . | .
Cc1cccc(CS(=O)(=O)c2ncc(Cl)c(C(=O)Nc3c(C)cccc3C)n2)c1 | 94.0 | - | . | . | - | - | 85.7 | 50.9
CCN1CCN(c2ccc(S(=O)(=O)N3CCCCC3)cc2NC(=O)c2cc3ccccc3o2)CC1 | 62 | - | - | - | - | - | - | .
COc1ccc(S(=O)(=O)N2c3ccccc3OCC2c2ccccc2)cc1 (stereo not given) | 51.4 | - | - | - | - | - | 71.8 | 47.7
O=C(O)CCN1C(=O)c2ccc(Oc3ccc([N+](=O)[O-])cc3)cc2C1=O | - | - | - | - | - | - | . | .
O=C1N[C@@H](Cc2ccccc2)C(=O)N2[C@@H]3N(S(=O)(=O)c4ccccc4)c4ccccc4[C@]3(Br)C[C@@H]12 | - | - | . | - | - | - | . | .
CC(=NCc1ccco1)c1c(C)[nH]n(-c2nc3ccccc3s2)c1=O | - | - | - | - | - | - | . | .
O=C1/C(=C/c2ccccc2F)SC(=S)N1CC(=O)N1CCCCC1c1cccnc1 (stereo not given) | 79 | - | - | - | - | - | 41 | -
COc1cccc(-n2c(SCC(=O)N3CCCCC3)nc3c([nH]c4ccccc43)c2=O)c1 | 78.6 | - | . | - | - | - | - | .
COc1ccc(-c2nn(-c3ccccc3)cc2/C=C2/SC(=S)N(Cc3ccco3)C2=O)c(C)c1 | 58.7 | - | - | - | - | - | - | .
CCC(=NC)C1=C(O)CC(c2ccccc2)CC1=O (stereo not given) | - | - | . | - | - | - | . | .
